Experimental data from PubChem BioAssay AID504408 (Broad Institute, 2011).
The campaign covered roughly 300,000 compounds. About 5,200 (1.7%) were called active. This is one part of a sample in which actives are shown more often than they occur. Values without a mark were called inactive.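 The calls were made as follows: active = mean replicate activation of at least 50% with a set share of replicates each reaching 50%; inconclusive = only one of those two conditions met; inactive = mean below 50% and too few replicates reaching it.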

Assay: HSF-1 activators, primary screen, NIH3T3-HGL cells, MG132 stress, luminescence, single point (AID 504408);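 also: 0% = median of the neutral control wells and 100% = twice that signal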
Details: NIH3T3-HGL HSF-1 luciferase reporter, MG132, 8 h; at 9 µM; active compounds read high; 100% = twice DMSO control signal

| SMILES | activation |
| --- | --- |
| COC(=O)c1c(C)[nH]c(C(=O)NCCc2ccc(S(N)(=O)=O)cc2)c1C | 22.1% |
| CCn1c2ccc(F)cc2c2nnc(SCCN3CCOCC3)nc21 | -5.84% |
| CSCCC(NC(=O)c1ccco1)C(=O)Nc1cc(C)ccn1 (stereo not given) | 4.08% |
| O=C(c1ccncc1)N1CCN(S(=O)(=O)c2cc(C(F)(F)F)cc(C(F)(F)F)c2)CC1 | 4.51% |
| Cc1cc(C)n2nc(C(=O)OCC(=O)N(CCC#N)c3ccc(F)cc3)nc2n1 | 12.7% |
| COc1cccc(C2Nc3cccc4cccc(c34)N2)c1 | 1.58% |
| Cc1ccc(S(=O)(=O)N(C)c2ccc(OCC(=O)OCC(=O)N(CC#N)c3ccccc3)cc2)cc1 | 7.96% |
| O=C(NCc1ccc2c(c1)OCO2)c1c(O)nc2sccn2c1=O | 14.5% |
| COc1ccc(-c2cc(C(=O)Nc3ccccc3O)c3ccccc3n2)cc1 | 65.5% (active) |
| COc1cc(/C=N/O)ccc1OCc1ccc([N+](=O)[O-])cc1 | 118% (active) |
| COc1cc2c(cc1OC)C(C)N(S(=O)(=O)c1cnc(Cl)c(Cl)c1)CC2 (stereo not given) | 227% (active) |
| O=C(CSc1nnc(-c2c[nH]c3ccccc23)o1)c1ccccc1 | 54.2% (active) |
| Cc1ccccc1Nc1nc(N)nc(CSc2ccccc2)n1 | 118% (active) |
| Cc1ccccc1NC(=O)COc1cccc2c1CCNC2=O | -1.52% |
| CC1=NNC(=O)C1Cc1c(Cl)cccc1Cl (stereo not given) | 8.87% |
| O=C(NCCC1CCCCN1S(=O)(=O)c1ccc(F)cc1)C(=O)NC1CC1 (stereo not given) | 3.8% |
| COc1ccc(C(=O)NCC2CCCN2S(=O)(=O)c2cccs2)cc1OC (stereo not given) | -9.4% |
| CCOc1cc(C(=O)Nc2ccc(S(=O)(=O)Nc3cnc4ccccc4n3)cc2)cc(OCC)c1OCC | 9.73% |
| COc1cc2c(cc1OC)CN(C(=O)c1cc(S(=O)(=O)N3CCCCC3)ccc1Cl)CC2 | 31.4% |
| CCN(CC(=O)Nc1cccc(S(=O)(=O)N2CCCCC2)c1)Cc1ccccc1 | 0.93% |
| O=C1CCCC2=C1C(c1ccccc1)n1c(s/c(=C/c3cccc(F)c3)c1=O)=N2 (stereo not given) | -4.55% |
| Cc1ccc(NC(=S)NCCc2ccc(Cl)cc2)c(C)c1 | 21.9% |
| Cc1ccc(SCCC(=O)Nc2cc(C)on2)cc1 | -5.42% |

| SMILES | activation |
| --- | --- |
| CCOc1ccc(NS(=O)(=O)c2ccc(C(=O)NCC(c3ccccc3OC)N3CCCC3)cc2)cc1 (stereo not given) | -2.02% |
| Cc1c(NC(=O)C(C)OC(=O)c2c3c(nc4ccccc24)CCC(C)C3)c(=O)n(-c2ccccc2)n1C (stereo not given) | -5.9% |
| CN(C)CCn1c2c(c(SCC(=O)Nc3ccccc3C(F)(F)F)nc1=O)CCCC2 | -8.06% |
| O=C(NCCN1CCCC(O)C1)c1cc(COc2c(F)cccc2F)on1 (stereo not given) | -5.99% |
| Cc1ccc(OCc2nc3ccccc3n2C)cc1 | 75.6% (active) |
| CCOC(=O)C1=C(CN2CCc3ccccc32)NC(=O)NC1c1cc(C)ccc1C (stereo not given) | 15.2% |
| CCCNC(=O)CCn1cc(-c2ccc(OC)cc2)nc1CCN | -10.4% |
| O=S(=O)(Nc1ccc(O)c2ccccc12)c1ccc(OC(F)(F)F)cc1 | -68.7% |
| CN(C)CCn1c2c(c(SCC(=O)NCc3ccccc3)nc1=O)CCC2 | 4.29% |
| Cc1ccccc1Nc1nnc(C)c(=O)[nH]1 | 54.6% (active) |
| CCn1c2ccccc2c2cc(NC(=O)CNC)ccc21 | -4.5% |
| CCc1cccc(C)c1NC(=O)COC(=O)CC1CCCC1 | 4.54% |
| Cc1ccc(S(=O)(=O)NCCC(=O)NNC(=O)C2COc3ccccc3O2)cc1 (stereo not given) | 5.45% |
| CC1C(=O)N2CCCc3cc(S(=O)(=O)NCc4ccc(F)cc4)cc1c32 (stereo not given) | 5.48% |
| Cc1n[nH]c(=O)c2c(NC(=O)COC(=O)c3ncc(Cl)c(Cl)c3Cl)oc(C)c12 | -1.88% |
| COc1ccc(C(=O)NC(C)CCc2ccccc2)c(OC)c1 (stereo not given) | 15.4% |
| O=C(NNC(=O)c1ccco1)Nc1ccccc1 | 12.4% |
| COc1ccc(C2=NN(c3ccccc3)C(c3cccs3)C2)cc1 (stereo not given) | 50.9% (active) |
| N#C/C(=C(\O)C(F)(F)F)c1nnc2n1CCCCC2 | 55.4% (active) |
| O=C(Nc1cccnc1Cl)c1cc(-c2ccccc2O)on1 | 11.3% |
| Nc1c(-c2ccccc2)nnn1Cc1ccccc1 | 17.5% |
| O=S(=O)(c1ccccc1)N1CCC(c2ccccc2)CC1 | -26.8% |
| Cc1ccc2nc(NC(=O)CSc3nc(=O)n(CCCN(C)C)c4c3CCC4)sc2c1 | 2.36% |

| SMILES | activation |
| --- | --- |
| COc1cccc(Nc2nc(N)c([N+](=O)[O-])c(NCc3ccco3)n2)c1 | 27.8% |
| Cc1cccc(C(=O)OC(C)C(=O)NC2CCCc3ccccc32)c1O (stereo not given) | -1.67% |
| CCCCN(C(=O)c1ccc(C)o1)c1c(N)n(CCCC)c(=O)[nH]c1=O | 12.2% |
| CCC(CC)c1nnc(NC(=O)C2=COCCO2)s1 | 13.8% |
| CC(C)(C)C(=O)COC(=O)c1cc(S(=O)(=O)N2CCCCC2)ccc1N1CCOCC1 | -1.57% |
| CN(C(=O)CN1C(=O)NC(C)(CCc2ccccc2)C1=O)c1ccccc1 (stereo not given) | 5.79% |
| Cc1cc(NC(=O)CSC2=NS(=O)(=O)c3cc(Cl)ccc3N2)no1 | 1.14% |
| COc1cc(C(=O)NCC(=O)NCCSc2ccc(Br)cc2)cc(OC)c1OC | 7.39% |
| CCOC(=O)C1C(=O)C=C(c2ccc(OC)cc2)CC1c1ccco1 (stereo not given) | 285% (active) |
| O=C(Nc1ncccc1O)c1ccc(S(=O)(=O)N2CCCCCC2)cc1 | 3.69% |
| O=C(Nc1nc(-c2ccco2)c(-c2ccco2)s1)c1ccco1 | 70.1% (active) |
| O=C(Cc1ccc(Br)cc1)NCCc1ccccc1 | 18.4% |
| O=C(Nc1ccncc1)c1ccc([N+](=O)[O-])cc1Cl | 23.1% |
| Nc1cccnc1Sc1ccccc1 | 7.53% |
| O=C(CSc1nc2[nH]ncc2c(=O)[nH]1)Nc1ccc(F)cc1 | -14.4% |
| COc1ccc(-n2nnnc2CNC(=O)c2ccc3ccccc3c2)cc1 | 3.44% |
| CCN(C(=O)CSc1nnnn1-c1ccccc1OC)C1CCS(=O)(=O)C1 (stereo not given) | 26% |
| Nc1nc(-c2ccccc2)cc(-c2ccccc2)n1 | 21.8% |
| O=C(CSc1ccc(-c2cccs2)nn1)Nc1ccccc1F | -2.98% |
| O=C(COc1ccccc1)Nc1cc2c3c(c1)CC(=O)N3CCC2 | 5.75% |
| COc1cc2ccccc2cc1C(=O)Nc1nc(C)c(C(C)=O)s1 | 23.8% |
| CN(C)CCCn1c(N)c(C#N)c2nc(C#N)c(C#N)nc21 | 76.2% (active) |
| CC(=O)Nc1cccc(C(=O)OCC(=O)NCc2cc(C)c(O)c(C)c2)c1 | 3.6% |

| SMILES | activation |
| --- | --- |
| C/C(CCC(=O)OC[C@H]1O[C@H](C#Cc2ccccc2)C=C[C@@H]1Oc1ccc(C)cc1)=N\OC[C@@H](O)[C@H]1O[C@@H]2OC(C)(C)O[C@@H]2[C@H]1O | 61.7% (active) |
| CCC(=O)N1CCc2cc(Br)c(S(=O)(=O)NCCN3CCCCC3CC)cc21 (stereo not given) | -1.08% |
| O=c1[nH]c(CSc2ncc(-c3ccc(F)cc3)n2Cc2ccco2)nc2ccccc12 | 41.8% |
| Cc1ccccc1NC(=O)C(C)OC(=O)CCC(=O)N(CC(C)C)c1c(N)n(CC(C)C)c(=O)[nH]c1=O (stereo not given) | -9.04% |
| Cc1ccc(C)c(OCCC(=O)Nc2cccc(S(=O)(=O)N3CCCC3)c2)c1 | -4.4% |
| CCCc1cc(C(=O)Nc2ccc(Cl)cn2)cs1 | 43.8% |
| CCCCN(C1CCS(=O)(=O)C1)S(=O)(=O)c1ccc(C(C)C)cc1 (stereo not given) | 0.442% |
| Cc1ccc(-c2cc(=O)[nH]c(NCc3ccccc3)n2)cc1 | 11.6% |
| Cc1ccc(C)c(NC(=O)COC(=O)Cn2c(C)csc2=O)c1 | -8.55% |
| CC(=O)Cn1ncc(N2CCOCC2)c(Br)c1=O | -14.8% |
| CN(CC(=O)NCc1cccnc1)S(=O)(=O)c1cc(Cl)ccc1Cl | 1.99% |
| O=C(c1ccc(Cl)s1)N(Cc1nnc(-c2ccccc2Cl)o1)C1CC1 | 19.5% |
| CS(=O)(=O)N(Cc1ccc(Cl)cc1)c1ccc(C(=O)NCCSCc2ccco2)cc1 | 71.5% (active) |
| COc1ccc(C(=O)CCc2ccccc2O)c(OC)c1 | 58% (active) |
| CC(/C=N/NC(=O)c1cc(-c2ccc3ccccc3c2)n[nH]1)=C\c1ccco1 | 71.5% (active) |
| O=C(NC1CCCC1)c1cc(-c2ccccc2)on1 | 61.2% (active) |
| COc1ccc(CC(=O)OC(C)C(=O)Nc2ccc(S(N)(=O)=O)cc2)cc1 (stereo not given) | -0.48% |
| CC(=O)N1CCN(C(=O)c2cc(-c3ccc(C)o3)nc3ccccc23)CC1 | -3% |
| CC(Oc1ccc(F)cc1)C(=O)Nc1cc(S(=O)(=O)N2CCOCC2)ccc1N1CCN(C)CC1 (stereo not given) | -1.39% |
| CC1=C(/C=C/C(C)=C/C=C/C(C)=C/C=C/C=C(C)/C=C/C=C(C)/C=C/C2=C(C)CCCC2(C)C)C(C)(C)CCC1 | 54.5% (active) |
| C=CCOc1ccc(/C=C2/C(=O)ON=C2C)cc1OCC | -6.38% |
